Screens (PubChem BioAssay)
An excerpt weighted towards active compounds, which were near 3% of everything screened.
Wnt bcat act: activators of Wnt/beta-catenin signaling; activation, % at 9.35 µM; Wnt/beta-catenin reporter cell assay, activator, plate reader; AID 743398; hit rate 1.2% among 300,000; in the data active = activation above about 30%, passing the limit was not always enough;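 also: 0% = neutral control wells and 100% = positive control wells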
MITF act: MITF TRPM1 promoter activation in melanoma cells; hit rate 0.75% among 300,000; SK-MEL-5 TRPM1-promoter luciferase, 24 h; % of positive control, neutral wells = 0; activation, % at 12.5 µM; AID 588334;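 active = mean activation of at least 80% with every replicate also reaching 80%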;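 also: 0% = neutral control wells and 100% = parthenolide positive control wells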
Statin myotox sup: suppressors of simvastatin-induced myotoxicity in C2C12 myotubes; ATP luminescence, 48 h; scaled: DMSO 0, geranylgeraniol control 100; rescue of ATP level, % at 7.49 µM; hit rate 0.78% among 330,000;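 active = mean ATP rescue above about 67%, or every replicate alone reaching that limit, limit read from the data, passing the limit was not always enough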;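 also: myotubes were challenged with 10 µM simvastatin during compound exposure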
esBAF inh: inhibitors of esBAF chromatin remodeling in mouse ES cells; AID 602393; Bmi1-luciferase knock-in reporter, 24 h; 100% = twice the neutral-well signal; reporter increase, % at 12.5 µM; hit rate 2% among 350,000; in the data active = activation above about 40%;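 also: 0% = median of the plate's neutral control wells and 100% = double that signal; a rise in the Bmi1 reporter signal indicates esBAF inhibition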
* hit, by the source's call; nt = no result shown.

SMILES	Wnt bcat act	MITF act	Statin myotox sup	esBAF inh
Cc1ccc(CNC(=O)Nc2cccs2)cc1	nt	37	22	54*
NC(=O)c1ccc(NC(=O)c2ccc3c(c2)OCO3)cc1	-1	88*	1	22
O=C(N/N=C/c1ccc(Cl)c([N+](=O)[O-])c1)c1ccc2c(c1)OCCO2	3	12	-25	7
Cc1ccc(N(Cc2cc3ccccc3[nH]c2=O)C(=O)c2cccs2)cc1C	0	10	101*	-3
O=C(Nc1nc2cc3c(cc2s1)OCCO3)C1CCCCC1	54*	91*	-52	-15
Cc1ccc(-c2cnc3c(c2)C(=O)N([C@H](C)CO)C[C@@H](C)[C@H](CN(C)C(=O)c2cccc(F)c2)O3)cc1	nt	nt	13	3
C[C@@H]1CN([C@@H](C)CO)C(=O)Cc2cc(N(C)C)ccc2O[C@@H]1CN(C)S(=O)(=O)c1ccccc1	nt	nt	-33	-4
